Sampled rows, rich in hits. Any-hit rate of the full collection: about 3.6%.
VHR inh abs – DUSP3 (human) phosphatase inhibition; recombinant VHR phosphatase, pNPP absorbance; inhibition, % at 13.3 µM; 290,000 compounds, 0.52% hits; in the data active = inhibition above about 50%
Target sequence (P51452 whole entry, looked up): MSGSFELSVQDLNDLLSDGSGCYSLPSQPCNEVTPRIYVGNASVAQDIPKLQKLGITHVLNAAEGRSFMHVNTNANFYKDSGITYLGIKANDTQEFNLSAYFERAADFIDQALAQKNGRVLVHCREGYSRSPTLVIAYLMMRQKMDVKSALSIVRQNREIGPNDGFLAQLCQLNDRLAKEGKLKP
GDH-TPI counter – GDH-TPI coupled enzyme inhibition counter-screen; GDH-TPI coupled enzyme counterscreen, NADH absorbance; inhibition, % at 4.8 µM; 360,000 compounds, 1.2% hits; AID 588335; in the data active = inhibition above about 30%;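 also: 0% = DMSO wells and 100% = wells lacking the enzyme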
Mtb hypoxia rep – Mtb hypoxia fluorescent reporter inhibition. fluorescence inhibition, % (no concentration beside the values). M. tuberculosis hypoxia-regulated fluorescent reporter, fluorescence. 300,000 compounds, 0.1% hits; in the data active = fluorescence inhibition mostly above about 23%, no sharp cut-off; inactive = mostly below about 17%
Mtb bLac sens – beta-lactam sensitization of Mtb H37Rv; 330,000 compounds, 0.27% hits; M. tuberculosis H37Rv growth with meropenem, percent inhibition; inhibition, % at 25 µM; call rule not given here;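 also: growth measured after seven days incubation then overnight dye step; 0% = bacteria only wells and 100% = bacteria with antibiotic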
FBA Mtb inh – Mtb fructose-bisphosphate aldolase inhibition. 360,000 compounds, 2.3% hits. P9WQA3. purified M. tuberculosis FBA, fluorescence read-out. inhibition, % at 1 µM; in the data active = inhibition above about 27%;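 also: 0% = vehicle and 100% = reference inhibitor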
An asterisk follows results filed as active; ? = inconclusive; nt = no result given; + = active, no number.

SMILES	VHR inh abs	GDH-TPI counter	Mtb hypoxia rep	Mtb bLac sens	FBA Mtb inh
O=C(c1cnc2sccn2c1=O)N(Cc1ccccc1)c1ccccn1	-6	33*	6	-2	0
C=CCNc1oc(-c2cccc3ccccc23)nc1C#N	-16	8	18	2	+
Nc1nonc1-n1nnc(C(=O)NN=Cc2ccccc2)c1CN1CCc2ccccc21	nt	nt	-3	nt	nt
Cc1ccc(SCc2cc(=O)[nH]c(N=C(N)Nc3cccc4ccccc34)n2)cc1	nt	nt	-11	nt	nt
COc1ccc(CN2CCNCC2)cc1	60*	7	6	-6	3
O=C(OCC#CCSc1nnc(-c2ccc(Br)cc2)o1)c1ccco1	21	-9	35*	100	1
COC(=O)[C@H](Cc1ccccc1)NC(=O)NCc1ccc(S(N)(=O)=O)cc1	22	-1	0	43	1
CC(C)Nc1oc(-c2cccc3ccccc23)nc1C#N	1	22	12	1	+
Cc1cc(C)c(S(=O)(=O)c2ccc(C(C)(C)C)cc2)c(Cl)n1	53*	1	4	1	0
CCOC(=O)CNC(=O)c1cc(-c2ccccn2)nc2c(C)c(Cl)ccc12	53*	-1	14	66	2
CCCCCOCC1CC(CC(C)=NNC(N)=S)C(=O)O1 (configuration not stated)	nt	nt	0	nt	nt
COc1ccc(-c2nn(CC(=O)Nc3ccc(Cl)c(Cl)c3)c(=O)c3ccccc23)cc1	52*	7	nt	13	3
Cc1cc(C(=O)NN=Cc2ccco2)n[nH]1	nt	nt	-5	nt	nt
Cc1ccc([N+](=O)[O-])cc1C=NNc1nnnn1-c1ccccc1	nt	nt	10	nt	nt
Cc1c(C(=O)N2CCC(C)CC2)sc2ncnc(N(C)c3ccccc3)c12	-12	35*	15	-4	0
O=c1c2ccccc2nnn1CSc1ccc2c(c1)OCCO2	-24	3	6	-4	152*
Cn1c(CN2CCN(CCO)CC2)c(C#N)c2ccccc21	14	31*	7	0	3
CC(=O)OCC(=O)Nc1ccc(N=Nc2ccccc2)cc1	8	37*	1	4	-9
CCCOc1cccc(-c2nnc(NC(=O)c3ccco3)s2)c1	4	49*	-12	-2	10
COc1ccccc1-c1c(C)oc2c(CN3CCCC(C)C3)c(O)ccc2c1=O (configuration not stated)	-16	21	-3	nt	+
O=C(COC(=O)/C=C/c1ccc2c(c1)OCO2)NC1CC1	3	22	-9	10	14
C[N+](C)(C)CCOP(=O)([O-])OCC(O)CO (configuration not stated)	nt	nt	0	nt	nt
Cc1cc[n+](-c2[nH]c(=O)sc2C=NNC([S-])=Nc2ccccc2)cc1	nt	nt	14	nt	nt
COc1ccc(N(C)C(=O)c2cc3c(s2)-c2ccccc2OC3)c(OC)c1	29	30	nt	?	4
Cc1cc(/C=N/NC(=O)c2ccc(O)cc2)c(C)n1CC(C)C	2	47*	nt	1	4
SMILES	VHR inh abs	GDH-TPI counter	Mtb hypoxia rep	Mtb bLac sens	FBA Mtb inh
CCOc1cc(/C=C2\NC(=O)NC2=O)ccc1OC(C)C(=O)O (configuration not stated)	-10	47*	-2	-1	-1
COc1ccc(-c2oc3cccnc3c2-c2ccc(OC)nc2)cc1	9	8	5	8	139*
Cc1ccc(/C=C/C(=O)Nc2cc(=O)n(C)c(=O)n2C)o1	-7	2	6	2	-3
Cc1cc(C(=O)N/N=C/c2ccc[nH]2)no1	6	31*	nt	-1	-3
CCc1nnc(NS(=O)(=O)c2ccc(N/C=C\C(=O)c3cccc(OC)c3)cc2)s1	14	17	21	85	2
O=C(NN=Cc1ccccn1)c1cc(-c2ccccc2)nc2ccccc12	nt	nt	-7	nt	nt
Cn1c(/C(C#N)=C/c2ccc(O)cc2)nc2ccccc21	18	36*	3	-5	-10
CC1(C)Cc2nc(NCCCO)c(C#N)cc2CO1	9	5	-5	-4	112*
CN1CCN(C(=O)C2=CC(c3ccc(C(F)(F)F)cc3)CC(OCc3ccc(CO)cc3)O2)CC1 (configuration not stated)	nt	nt	4	nt	nt
CCNC(=S)NN=Cc1cccc(OCc2c(F)cccc2Cl)c1	nt	nt	4	nt	nt
